Records with an inconclusive call do not appear. Where a call stands in place of a potency, no number is given. Active and inactive are the calls of the source. The call rests on the fitted dose curve; in most records, active means well fitted cell-killing curve with a large enough effect in the repeat runs; inconclusive means weak or mixed curves, or effect the other way; inactive means flat fitted curve, though single readings scatter.

The nature of experiment [1]: cAMP Responsive Elements (CRE) small molecule antagonists, cell-based qHTS assay: qHTS cell viability counter screen (AID 2060913). Further: nearly all actives have a fitted effect of over 40% in size. To be noted: CRE-bla HEK293T viability, CellTiter-Glo luminescence, 5 h; series mostly up to 92.4 µM. The procedure, abridged: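 Viability of NKH477-stimulated (0.25 uM final) CRE-bla HEK293T cells is measured by CellTiter-Glo luminescence following 3 hrs compound exposure at 37 C.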
Background: In qHTS, concentration-response curves come from the screen itself.

Experiment [2] can be described thus: cAMP Responsive Elements (CRE) small molecule agonists, cell-based qHTS assay: qHTS cell viability counter screen (AID 2060914). Further: nearly all actives have a fitted effect of over 50% in size. To be noted: CRE-bla HEK293T viability, CellTiter-Glo luminescence, 5 h; series mostly up to 92.4 µM. In a few lines:
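Cytotoxicity was measured as ATP luminescence (CellTiter-Glo, 30 min at room temperature) in the same wells as the CRE-bla FRET read-out. HEK293T CRE-bla cells had 3 h compound exposure at 37C/5% CO2.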

For the molecule `C=CC(=O)NC(C)(C)C`, the Potency entry in experiment [1] and in experiment [2] was “inactive” each time.
For the molecule `CCCCOCCOC(=O)CCCCCCCCC(=O)OCCOCCCC`, the Potency result in experiment [1] and in experiment [2] was “inactive” in each case.
With `N#CC1(N)CCCCC1`, the Potency entry in experiment [1] and in experiment [2] was “inactive” throughout.
As to `CCOC(=O)OC(=O)OCC`, the Potency result in experiment [1] and in experiment [2] was “inactive” each time.
For the molecule `Cc1ccc(S(=O)(=O)O)cc1C`, the Potency entry in experiment [1] and in experiment [2] was “inactive” each time.
Regarding `c1ccc2sc(SN3CCOCC3)nc2c1`, the Potency result in experiment [1] and in experiment [2] was “inactive” in each case.
As for `O=C1OC2(c3ccccc31)c1cc(I)c(O)c(I)c1Oc1c2cc(I)c(O)c1I`, the Potency result in experiment [1] and in experiment [2] was “inactive” in each case.
For the molecule `Cc1cc(Br)ccc1NC(=O)CCl`, the Potency result in experiment [1] and in experiment [2] was “inactive” in each case.
Consider `C[C@@H]1CCC[C@H](C)N1CCCC(O)(c1ccccc1)c1ccccn1` (stereo partly drawn), for which the Potency result in experiment [1] and in experiment [2] was “inactive” in each case.
As to `C=CCn1c(=O)n(CC=C)c(=O)n(CC=C)c1=O`, the Potency entry in experiment [1] and in experiment [2] was “inactive” throughout.
Take `CCC(C)(C)C`: the Potency entry in experiment [1] and in experiment [2] was “inactive” throughout.
On to `c1coc(Cn2cccc2)c1`, for which the Potency result in experiment [1] and in experiment [2] was “inactive” throughout.
Turning to `C=C(C)C(=O)OCC1CCCO1` (stereo not drawn), the Potency result in experiment [1] and in experiment [2] was “inactive” in each case.
Regarding `COCCC(=O)OC`, the Potency result in experiment [1] and in experiment [2] was “inactive” throughout.
`CCC[C@H](N[C@@H](C)C(=O)N1[C@H](C(=O)O)C[C@@H]2CCCC[C@@H]21)C(=O)OCC`: the Potency entry in experiment [1] and in experiment [2] was “inactive” in each case.
Take `C=CCCCCCCC=C`: the Potency entry in experiment [1] and in experiment [2] was “inactive” in each case.
`CC(C)=CCOc1ccc(/C=C/C(=O)c2ccc(OCC=C(C)C)cc2OCC(=O)O)cc1`: the Potency entry in experiment [1] and in experiment [2] was “inactive” throughout.
For `CC1(C)C(=O)C(C)(C)C1=O`, the Potency entry in experiment [1] and in experiment [2] was “inactive” each time.
On to `NC(=O)c1ccc(N)cc1`, for which the Potency result in experiment [1] and in experiment [2] was “inactive” throughout.
As to `CCOc1ccc2nc3cc(N)ccc3c(N)c2c1`, the Potency result in experiment [1] and in experiment [2] was “inactive” throughout.
Consider `CCOC(=O)c1ccccc1OC`, for which the Potency entry in experiment [1] and in experiment [2] was “inactive” each time.
For `O=C(O)CS`, the Potency result in experiment [1] and in experiment [2] was “inactive” throughout.
Consider `CCOC(=O)c1ccc(C2CCC(NC[C@H](O)COc3ccc(O)c(NS(C)(=O)=O)c3)CC2)cc1` (stereo partly drawn), for which the Potency result in experiment [1] and in experiment [2] was “inactive” in each case.
Turning to `Cc1c(C)n(Cc2ccccc2)c2ccc(C(=O)OCCN(C)C)cc12`, the Potency entry in experiment [1] and in experiment [2] was “inactive” in each case.
On to `C[C@H]1O[C@H](O[C@H]2[C@H](O)[C@@H](O)[C@@H](O[C@H]3[C@H](O)[C@@H](O)[C@H](O)O[C@@H]3CO)O[C@@H]2CO)[C@H](O)[C@@H](O)[C@@H]1N[C@H]1C=C(CO)[C@@H](O)[C@H](O)[C@H]1O`, for which the Potency entry in experiment [1] and in experiment [2] was “inactive” in each case.
With `CCCCCCCCCCCCCC`, the Potency entry in experiment [1] and in experiment [2] was “inactive” throughout.
With `CC1=CCC(C(C)C)=CC1`, the Potency result in experiment [1] and in experiment [2] was “inactive” each time.
As to `CC(N)CCCC(C)(C)O` (stereo not drawn), the Potency result in experiment [1] and in experiment [2] was “inactive” each time.
For the molecule `NCCOCCOCCN`, the Potency entry in experiment [1] and in experiment [2] was “inactive” in each case.
Regarding `N#Cc1c(F)cccc1F`, the Potency result in experiment [1] and in experiment [2] was “inactive” throughout.
On to `c1ccc2cnccc2c1`, for which the Potency entry in experiment [1] and in experiment [2] was “inactive” throughout.
Consider `C=C1CC[C@H](O)CC1=C/C=C1\CCC[C@]2(C)[C@@H]([C@H](C)/C=C/[C@H](C)C(C)C)CC[C@@H]12`, for which the Potency result in experiment [1] and in experiment [2] was “inactive” each time.
`C=CC(=O)NCOCCCC`: the Potency entry in experiment [1] and in experiment [2] was “inactive” in each case.
As for `CC(C)C/C=C(\C=O)c1ccccc1`, the Potency result in experiment [1] and in experiment [2] was “inactive” in each case.
`CCCCCCCCCCCCCCCBr`: the Potency result in experiment [1] and in experiment [2] was “inactive” throughout.
`CC(C)(C)NC(N)=O`: the Potency result in experiment [1] and in experiment [2] was “inactive” in each case.
For the molecule `COc1ccc(-c2cc(C(F)F)nn2-c2ccc(S(N)(=O)=O)cc2)cc1F`, the Potency result in experiment [1] and in experiment [2] was “inactive” throughout.
Consider `C[n+]1ccn(Cc2ccccc2)c1`, for which the Potency entry in experiment [1] and in experiment [2] was “inactive” throughout.
For `CC1CCC(=O)C1=O` (stereo not drawn), the Potency entry in experiment [1] and in experiment [2] was “inactive” in each case.
As to `O=S1(=O)N=C(O)c2ccccc21`, the Potency entry in experiment [1] and in experiment [2] was “inactive” each time.
Regarding `COc1ccc(NC(=O)CC(C)=O)cc1`, the Potency result in experiment [1] and in experiment [2] was “inactive” throughout.
Take `CC/C=C\CC/C=C/CO`: the Potency entry in experiment [1] and in experiment [2] was “inactive” throughout.
As to `COC(C)CCO` (stereo not drawn), the Potency result in experiment [1] and in experiment [2] was “inactive” each time.
Consider `CC(C)CCCC(C)CC=O` (stereo not drawn), for which the Potency result in experiment [1] and in experiment [2] was “inactive” in each case.
As to `O=C(NCc1ncc(C(F)(F)F)cc1Cl)c1c(Cl)cccc1Cl`, the Potency result in experiment [1] and in experiment [2] was “inactive” in each case.
Regarding `CCCCCCC(=O)OCC`, the Potency result in experiment [1] and in experiment [2] was “inactive” each time.
Consider `NC(=O)N1c2ccccc2C=Cc2ccccc21`, for which the Potency entry in experiment [1] and in experiment [2] was “inactive” throughout.
Consider `c1ccc2cnncc2c1`, for which the Potency result in experiment [1] and in experiment [2] was “inactive” in each case.
For the molecule `CCc1c(C)[nH]c2c1C(=O)C(CN1CCOCC1)CC2` (stereo not drawn), the Potency result in experiment [1] and in experiment [2] was “inactive” each time.
`CCN(CC)CCNC(=O)COc1ccc(OC)cc1`: the Potency result in experiment [1] and in experiment [2] was “inactive” throughout.
With `CCOCOCC`, the Potency result in experiment [1] and in experiment [2] was “inactive” each time.
With `CC1(C)[C@H]2CC[C@]1(C)C(=O)C2`, the Potency entry in experiment [1] and in experiment [2] was “inactive” in each case.
On to `Clc1cccnc1`, for which the Potency result in experiment [1] and in experiment [2] was “inactive” in each case.
With `NC(CSCC(=O)O)C(=O)O` (stereo not drawn), the Potency result in experiment [1] and in experiment [2] was “inactive” throughout.

(Values after PubChem BioAssay (Tox21).)
